# PubChem BioAssay (Tox21)
# Unmarked numbers belong to inactive results. Records with an inconclusive call do not appear. A call without a number means that no potency is given here. The source made the active and inactive calls. Unless noted, calls follow the shape of the full dose curve.
# Key:
# [1] = Nuclear factor erythroid 2-related factor 2/antioxidant responsive element (Nrf2/ARE) small molecule agonists: qHTS cell viability counter screen in human keratinocytes (AID 1919968; active = well fitted curve in the direction sought with a large enough effect in the repeat runs; an effect the other way counts as inactive or inconclusive; also: nearly all actives have a fitted effect of over 55% in size; also: potency is read from the fitted curve at half-maximal effect)
# Summary of the method: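 HaCaT ARE reporter line, 1,500 cells/well; 5 h settle, 37 C/5% CO2; cpd in DMSO pinned; 23 h exposure; CellTiter-Fluor, 1 h; fluorescence.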
# [2] = Nuclear factor erythroid 2-related factor 2/antioxidant responsive element (Nrf2/ARE) small molecule agonists: luciferase reporter gene qHTS assay in human keratinocytes (AID 1919969); also: nearly all actives have a fitted effect of over 35% in size; also: potency is read from the fitted curve at half-maximal effect
# [3] = target: KiSS-1 receptor (Homo sapiens) (UniProt Q969F8); assay: Human kisspeptin (KISS1R) small molecule agonists, calcium flux assay in KISS1R-HEK293 cells (AID 1920064; active = well fitted curve in the direction sought with a large enough effect in the repeat runs; an effect the other way counts as inactive or inconclusive)
# Summary of the method: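 Stable human KISS1R HEK293 line; 18 h plating, 37 C/5% CO2; calcium dye 1 h 37 C; compound pin transfer; kinetic fluorescence Ex/Em 480/540, 3 min.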
# [4] = G protein-coupled receptor (GPCR) small molecule agonists, calcium flux assay: HEK293 wild type cell line counter screen (AID 1920065)
# Summary of the method: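 Kinetic fluorescence at Ex/Em 480/540, recorded every second over 3 min, served as the read-out after compound addition. Each compound was tested at 15 concentrations in triplicate on cells pre-loaded with calcium dye for 1 h.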
# [5] = p53 small molecule agonists, cell-based qHTS assay with human liver microsomes (AID 1963577)
# Summary of the method: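 Compounds act here after metabolic activation: human liver microsomes and NADPH, both at 0.5 mg/mL final, were co-added to p53RE-bla cells. Incubation ran 16 h at 37 C, followed by LiveBLAzer detection.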
# [6] = p53 small molecule agonists, cell-based qHTS assay with rat liver microsomes (AID 1963578)
# Summary of the method: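 Read-out is beta-lactamase reporter fluorescence (LiveBLAzer, 2 h, room temperature, dark) in p53RE-bla cells treated 16 h at 37 C with compound, rat liver microsomes and NADPH, both 0.5 mg/mL final.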
# [7] = p53 small molecule agonists, cell-based qHTS assay with human liver microsomes: qHTS cell viability counter screen (AID 1963579); also: nearly all actives have a fitted effect of over 45% in size; also: potency is read from the fitted curve at half-maximal effect
# Summary of the method: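 Cells carrying the p53 response-element beta-lactamase reporter are treated for 16 h at 37 C with test compounds in the presence of human liver microsomes and NADPH (both 0.5 mg/mL final); ATP-based CellTiter-Glo luminescence then reports viability.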
# [8] = p53 small molecule agonists, cell-based qHTS assay: qHTS cell viability counter screen (AID 1963581); also: nearly all actives have a fitted effect of over 45% in size; also: potency is read from the fitted curve at half-maximal effect
# Summary of the method: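 HCT-116 p53RE-bla cells, 4,000/well, plated 5 h before compound pin transfer; 16 h at 37 C; bla substrate 2 h RT; then CellTiter-Glo, 30 min RT, luminescence.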
# [9] = p53 small molecule agonists, cell-based qHTS assay (AID 1963582; active = well fitted activation curve with a large enough effect in the signal ratio in the repeat runs, not every such curve was filed as active; the % refers to the signal ratio)
# Summary of the method: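 Reporter line: p53RE-bla. Pre-incubation 5 h, 37 C, 5% CO2; compound (DMSO, pin tool) 16 h, 37 C; B/G FRET substrate 2 h RT; fluorescence intensity read.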
# [10] = target: 5-hydroxytryptamine receptor 2A (Homo sapiens) (UniProt P28223); assay: 5-hydroxytryptamine receptor 2A (HTR2A) small molecule antagonists, cell-based qHTS assay (AID 1963586); also: nearly all actives have a fitted effect of over 45% in size
# Summary of the method: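 Antagonist-mode intracellular calcium assay: DOI (4 nM) added after 5 min compound pre-incubation at room temperature to dye-loaded HTR2A-CHO cells. Fluorescence followed for 3 min, sampled every second.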
# [11] = target: Muscarinic acetylcholine receptor M1 (Homo sapiens) (UniProt P11229); assay: Cholinergic receptor muscarinic 1 (CHRM1) small molecule antagonists, cell-based qHTS assay (AID 1963588); also: nearly all actives have a fitted effect of over 40% in size; also: potency is read from the fitted curve at half-maximal effect
# Summary of the method: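 CHRM1-CHO calcium-flux assay, antagonist mode. Cells were seeded 18 h, dye-loaded 1 h at 37 C and given compound for 5 min at RT, then acetylcholine was added at 50nM. FDSS fluorescence was read 3 min; 15 concentrations, three runs.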
# [12] = target: Muscarinic acetylcholine receptor M1 (Homo sapiens) (UniProt P11229); assay: Cholinergic receptor muscarinic 1 (CHRM1) small molecule agonists, cell-based qHTS assay (AID 1963589); also: nearly all actives have a fitted effect of over 35% in size; also: potency is read from the fitted curve at half-maximal effect
# Summary of the method: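 Human M1 in stable CHO line; 18 h plating, 1 h dye load 37 C; cpd added (agonist mode); Ca2+ fluorescence kinetic read, 1 s intervals; 15 conc, 3 runs.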
# [13] = cAMP Responsive Elements (CRE) small molecule agonists, cell-based qHTS assay (AID 1963590)
# Summary of the method: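 HEK 293T CRE-bla, 2,000 cells/well, 18 h preincubation 37 C/5% CO2; cpds (DMSO) pinned, 3 h; LiveBLAzer B/G FRET substrate, 2 h RT.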
# [14] = cAMP Responsive Elements (CRE) small molecule antagonists, cell-based qHTS assay (AID 1963591; active = well fitted inhibition curve with a large enough effect in the signal ratio in the repeat runs, not every such curve was filed as active; the % refers to the signal ratio; also: potency is read from the fitted curve at half-maximal effect)
# Summary of the method: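 Beta-lactamase reporter read by FRET substrate (LiveBLAzer B/G) after 2 h at room temperature. CRE-bla HEK293T cells had received compound plus 0.25 uM (final) NKH477 for 3 h at 37 °C.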
# [15] = target: Beta-2 adrenergic receptor (Homo sapiens) (UniProt P07550); assay: Adrenergic beta2 receptor (ADRB2) small molecule antagonists, cell-based qHTS assay (AID 1963592); also: nearly all actives have a fitted effect of over 50% in size; also: potency is read from the fitted curve at half-maximal effect
# Summary of the method: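 Cells (CHO, stable ADRB2 overexpression) incubated 18-20hr at 37C; compounds added from DMSO; agonist mix (1nM isoproterenol, 100uM IBMX, 25uM Ro-20-1724) added; 0.5hr RT; d2-cAMP and anti-cAMP-cryptate added; 1hr RT; 665/615 nm read.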
# [16] = target: Beta-2 adrenergic receptor (Homo sapiens) (UniProt P07550); assay: Adrenergic beta2 receptor (ADRB2) small molecule agonists, cell-based qHTS assay (AID 1963593);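 also: CHO cells stably overexpressing human ADRB2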
# Summary of the method: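 CHO cells stably over-expressing ADRB2 were plated overnight at 37C, then dosed with compounds plus a stimulation mix containing 100uM IBMX and 25uM Ro-20-1724 for 0.5hr at room temperature. cAMP was measured by HTRF competition, 1hr.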
# [17] = target: D(2) dopamine receptor (Homo sapiens) (UniProt P14416); assay: Dopamine D2 receptor (DRD2) small molecule agonists, cell-based qHTS assay (AID 1963594); also: nearly all actives have a fitted effect of over 35% in size; also: potency is read from the fitted curve at half-maximal effect
# Summary of the method: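 HEK293 cells stably expressing human DRD2, pre-treated with PDE inhibitor Ro20-1724 (0.1 mM final) and compound 10 min at room temperature, then stimulated with NKH477 (200nM […]) for 30 min. cAMP read by HTRF (665/620 nm).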
# [18] = target: D(2) dopamine receptor (Homo sapiens) (UniProt P14416); assay: Dopamine D2 receptor (DRD2) small molecule antagonists, cell-based qHTS assay (AID 1963595; active = well fitted inhibition curve with a large enough effect in the signal ratio in the repeat runs, with a control signal flat; the % refers to the signal ratio; also: potency is read from the fitted curve at half-maximal effect)
# Summary of the method: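 Readout: HTRF cAMP, cAMP-d2 competing with cellular cAMP for anti-cAMP cryptate, read after 1 h. Cells: DRD2-HEK293. Conditions: 0.1 mM Ro20-1724, 12 nM quinpirole, 200 nM NKH477, 30 min RT.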
# [19] = p53 small molecule agonists, cell-based qHTS assay with rat liver microsomes: qHTS cell viability counter screen (AID 1963580); also: nearly all actives have a fitted effect of over 45% in size; also: potency is read from the fitted curve at half-maximal effect
# Summary of the method: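 p53RE-bla HCT-116 cells were exposed 16 h at 37 C to compounds with rat liver microsomes (0.5 mg/mL) and NADPH (0.5 mg/mL). Viability was measured in the same wells as ATP content by CellTiter-Glo luminescence.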
# [20] = target: 5-hydroxytryptamine receptor 2A (Homo sapiens) (UniProt P28223); assay: 5-hydroxytryptamine receptor 2A (HTR2A) small molecule agonists, cell-based qHTS assay (AID 1963587); also: nearly all actives have a fitted effect of over 30% in size
# Summary of the method: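 CHO cells stably expressing human HTR2A, plated 18 h, loaded with calcium dye 1 h at 37 C. Agonist mode: compounds added and intracellular calcium fluorescence recorded kinetically for 2 min at 1 sec intervals.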
# Sequence of KiSS-1 receptor (Homo sapiens) (Q969F8 whole entry, looked up): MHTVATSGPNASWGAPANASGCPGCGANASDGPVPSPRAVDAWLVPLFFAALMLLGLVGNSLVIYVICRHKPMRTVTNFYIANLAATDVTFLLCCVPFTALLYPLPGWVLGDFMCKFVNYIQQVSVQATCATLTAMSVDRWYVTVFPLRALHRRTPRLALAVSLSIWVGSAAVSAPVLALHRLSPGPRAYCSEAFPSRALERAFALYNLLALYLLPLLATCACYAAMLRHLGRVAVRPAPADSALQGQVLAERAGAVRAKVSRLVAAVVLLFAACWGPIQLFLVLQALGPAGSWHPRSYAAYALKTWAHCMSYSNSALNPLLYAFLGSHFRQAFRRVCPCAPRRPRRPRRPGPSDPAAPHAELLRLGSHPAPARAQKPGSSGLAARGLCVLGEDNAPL
# Sequence of Beta-2 adrenergic receptor (Homo sapiens) (P07550 whole entry, looked up): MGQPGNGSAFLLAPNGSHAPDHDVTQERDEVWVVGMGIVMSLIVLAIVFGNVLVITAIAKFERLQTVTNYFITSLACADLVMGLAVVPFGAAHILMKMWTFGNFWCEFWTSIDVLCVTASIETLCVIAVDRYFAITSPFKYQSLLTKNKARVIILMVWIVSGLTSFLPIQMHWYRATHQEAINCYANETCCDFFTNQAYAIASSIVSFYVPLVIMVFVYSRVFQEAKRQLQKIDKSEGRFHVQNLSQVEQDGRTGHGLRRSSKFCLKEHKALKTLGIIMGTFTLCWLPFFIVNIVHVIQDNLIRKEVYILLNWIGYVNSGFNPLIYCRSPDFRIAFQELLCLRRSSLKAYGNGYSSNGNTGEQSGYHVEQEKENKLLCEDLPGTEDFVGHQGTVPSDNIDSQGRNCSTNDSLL
# Sequence of 5-hydroxytryptamine receptor 2A (Homo sapiens) (P28223 whole entry, looked up): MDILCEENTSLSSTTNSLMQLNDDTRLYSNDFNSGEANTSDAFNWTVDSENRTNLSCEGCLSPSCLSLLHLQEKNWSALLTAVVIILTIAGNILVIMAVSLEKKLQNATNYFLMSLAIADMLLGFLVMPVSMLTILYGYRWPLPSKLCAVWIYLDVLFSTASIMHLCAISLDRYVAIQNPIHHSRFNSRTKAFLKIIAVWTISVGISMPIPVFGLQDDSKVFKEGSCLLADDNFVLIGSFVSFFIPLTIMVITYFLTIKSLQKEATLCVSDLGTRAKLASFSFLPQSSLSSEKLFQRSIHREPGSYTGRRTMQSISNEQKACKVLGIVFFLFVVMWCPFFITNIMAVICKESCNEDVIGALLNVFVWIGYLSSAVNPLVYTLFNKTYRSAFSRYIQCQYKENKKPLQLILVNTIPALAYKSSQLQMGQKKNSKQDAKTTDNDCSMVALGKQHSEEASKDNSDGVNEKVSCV
# Sequence of Muscarinic acetylcholine receptor M1 (Homo sapiens) (P11229 whole entry, looked up): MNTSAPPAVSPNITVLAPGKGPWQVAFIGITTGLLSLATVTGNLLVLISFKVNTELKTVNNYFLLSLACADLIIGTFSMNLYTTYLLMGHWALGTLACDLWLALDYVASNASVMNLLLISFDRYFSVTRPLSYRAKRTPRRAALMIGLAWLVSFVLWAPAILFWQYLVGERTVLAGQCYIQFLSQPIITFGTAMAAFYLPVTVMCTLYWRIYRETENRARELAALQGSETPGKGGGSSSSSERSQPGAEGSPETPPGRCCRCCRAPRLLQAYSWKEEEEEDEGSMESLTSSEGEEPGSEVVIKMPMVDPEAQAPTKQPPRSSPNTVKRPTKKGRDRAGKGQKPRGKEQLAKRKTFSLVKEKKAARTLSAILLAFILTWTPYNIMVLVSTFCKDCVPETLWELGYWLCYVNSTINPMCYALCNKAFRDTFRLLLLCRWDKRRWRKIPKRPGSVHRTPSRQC
# Sequence of D(2) dopamine receptor (Homo sapiens) (P14416 whole entry, looked up): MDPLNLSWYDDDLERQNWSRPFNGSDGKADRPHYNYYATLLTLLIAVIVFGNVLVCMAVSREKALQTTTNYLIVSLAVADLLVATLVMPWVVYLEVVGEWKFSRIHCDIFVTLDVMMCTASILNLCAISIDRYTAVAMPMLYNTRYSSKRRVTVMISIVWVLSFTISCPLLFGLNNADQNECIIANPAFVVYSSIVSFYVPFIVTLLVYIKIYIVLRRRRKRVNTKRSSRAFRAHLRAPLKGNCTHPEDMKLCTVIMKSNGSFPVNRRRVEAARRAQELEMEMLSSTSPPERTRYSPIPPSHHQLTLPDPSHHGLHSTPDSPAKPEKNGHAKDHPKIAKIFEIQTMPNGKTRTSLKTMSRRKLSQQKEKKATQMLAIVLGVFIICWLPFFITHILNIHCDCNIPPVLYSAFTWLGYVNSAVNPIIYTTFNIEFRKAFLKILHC
Structure (SMILES),Potency [1],Potency [2],Potency [3],Potency [4],Potency [5],Potency [6],Potency [7],Potency [8],Potency [9],Potency [10],Potency [11],Potency [12],Potency [13],Potency [14],Potency [15],Potency [16],Potency [17],Potency [18],Potency [19],Potency [20]
CC(C)(COCC1CO1)COCC1CO1 (centres undefined),inactive,68.6 µM (active),inactive,inactive,inactive,inactive,inactive,inactive,inactive,inactive,inactive,inactive,inactive,inactive,inactive,inactive,inactive,inactive,–,–
O=C(CCCN1CCC2(CC1)C(=O)NCN2c1ccccc1)c1ccc(F)cc1,inactive,inactive,inactive,inactive,inactive,inactive,inactive,–,inactive,–,inactive,inactive,inactive,inactive,1.5 µM (active),–,inactive,–,inactive,–
Nc1ccc([N+](=O)[O-])cc1,61.1 µM (active),24.3 µM (active),inactive,inactive,inactive,inactive,–,8.39 µM (active),–,–,inactive,inactive,–,–,inactive,–,–,inactive,–,–
CCCCCCCCCC(=O)O[C@H]1CC[C@H]2[C@@H]3CCC4=CC(=O)CC[C@@H]4[C@H]3CC[C@]12C,inactive,inactive,inactive,inactive,inactive,inactive,–,–,–,inactive,inactive,–,inactive,inactive,inactive,inactive,inactive,inactive,inactive,inactive
ClC(Cl)=C(Cl)Cl,inactive,inactive,inactive,inactive,inactive,inactive,inactive,inactive,inactive,–,–,inactive,–,inactive,inactive,inactive,inactive,inactive,inactive,–
COC12CC[C@@]3(C[C@@H]1C(C)(O)C(C)(C)C)[C@H]1Cc4ccc(O)c5c4[C@@]3(CCN1CC1CC1)[C@H]2O5 (some centres undefined),30.4 µM (active),inactive,inactive,inactive,inactive,inactive,–,inactive,–,–,33.2 µM (active),inactive,–,–,inactive,–,inactive,–,–,–
CC(O)C(=O)[O][Hg][c]1ccccc1 (centres undefined),1.72 µM (active),0.864 µM (active),inactive,inactive,inactive,inactive,3.63 µM (active),2.89 µM (active),–,inactive,inactive,54.9 µM (active),–,–,–,–,–,–,8.14 µM (active),–
COc1ccc2[nH]cc(CCN(C(C)C)C(C)C)c2c1,inactive,inactive,inactive,inactive,inactive,inactive,–,–,inactive,–,inactive,inactive,inactive,–,inactive,inactive,inactive,inactive,inactive,–
Cc1ccccc1C(=O)Nc1cccc(OC(C)C)c1,inactive,inactive,inactive,inactive,inactive,inactive,inactive,–,–,inactive,inactive,inactive,–,–,inactive,inactive,inactive,inactive,inactive,inactive
COc1cc(C[C@@H](C)N)c(OC)cc1Br,inactive,inactive,inactive,inactive,inactive,inactive,inactive,–,inactive,inactive,17.2 µM (active),inactive,inactive,inactive,–,–,3.96 µM (active),inactive,inactive,–
CCCCCCCCCC[N+](C)(C)CCCCCCCCCC,27.3 µM (active),inactive,inactive,inactive,inactive,inactive,–,–,–,inactive,10.6 µM (active),inactive,–,43.3 µM (active),–,–,inactive,27.3 µM (active),45.8 µM (active),–
O=C(N[C@H]1N=C(c2ccccc2F)c2cccc3c2N(CC3)C1=O)c1cc2ccccc2[nH]1,inactive,inactive,inactive,inactive,inactive,inactive,inactive,–,–,inactive,inactive,inactive,inactive,inactive,inactive,inactive,8.74 µM (active),inactive,inactive,inactive
Cc1nc(N)nc(N)n1,inactive,inactive,inactive,inactive,inactive,inactive,inactive,inactive,inactive,–,inactive,inactive,inactive,inactive,inactive,–,inactive,–,inactive,inactive
